Laboratory results published in PubChem BioAssay (NCI).
About 83,000 compounds went through this panel and 20% of them were active in at least one assay; those are over-represented in the sample as a whole.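 In brief: 96-well plates, 48 h treatment, single concentration, percent growth endpoint.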 A number with no mark means an inactive call. Activity calls are given as the source filed them.

The molecules below were run on RPMI-8226 leukemia (assay: NCI-60 one-dose screen, 48 h (100 = growth as untreated, 0 = no growth, -100 = all killed)). Details: 10 µM unless noted.
Method: Growth inhibition of the RPMI-8226 human tumor cell line is measured as a screen for anti-cancer activity. Cells are grown in 96 well plates and exposed to the test compound for 48 hours. Compounds are tested at a single concentration, which is 10^-5 M for most compounds. The reported endpoint is percent growth (GI% or GIPRCNT), where numbers from 0 - 100% represent growth inhibition, and numbers from -100% - 0 represent cell death. For example, a value of 40 represents 60% growth inhibition. A value of 0 means no net growth occurred over the course of the experiment. A value of -40 indicates 40% of cells at the beginning of the experiment died by the end of the experiment. A value of -100 means all cells are dead at the end of the experiment.
NCI-60 Human Tumor Cell Lines Screen was performed using the standard one-dose NCI protocol, which is described in more detail at https://dtp.cancer.gov/discovery_development/nci-60/default.htm.
Compounds with GIPRCNT values below 10 were considered active. Activity score was based on GIPRCNT using the following formula: […]
Score is 0 for GIPRCNT values of 100 or above, 50 for GIPRCNT values of 0, and 100 for GIPRCNT values of -100.

SMILES | growth
C=CCn1c(SCC(=O)Nc2ccc(C(=O)/C=C/c3ccc(Cl)cc3)cc2)nnc1-c1cc(OC)c(OC)c(OC)c1 | 28.7%
O=C(CN1N=C(c2ccc(F)cc2)CCC1=O)Nc1nccs1 | 103%
Nc1ccc(C2=NN(C(=O)c3cc(-c4ccc(Cl)cc4)nc4ccccc34)C(c3ccccc3)C2)cc1 (stereo not given) | 8.12% (active)
OCCNc1nc(NCCO)nc(Nc2ccc(C3=NN(c4cc(Cl)cc(Cl)c4)C(c4ccccc4)C3)cc2)n1 (stereo not given) | 30.9%
CCOC(=O)CC[C@H](NC(=O)c1ccc(NC)c2ccccc12)C(=O)OCC | 91.2%
CN1C(=O)c2cc(Cl)nc3c(NC(=O)c4cccc(Cl)c4)c(Cl)c(NC(=O)c4cccc(Cl)c4)c1c23 | 38.4%
Nc1c(C(=O)Nc2ccccc2)sc2nc3c(cc12)CN(C(=O)OCc1ccccc1)CC3 | 53.1%
C=C(C)[C@@H]1CC[C@]2(C(=O)OCCOCCOCC[P+](c3ccccc3)(c3ccccc3)c3ccccc3)CC[C@]3(C)[C@H](CC[C@@H]4[C@@]5(C)CC[C@H](C)C(C)(C)[C@@H]5CC[C@]43C)[C@@H]12 | -59.3% (active)
O=C(CCl)N1CCCc2ccccc21 | 102%
COCCOCCOCc1n(Cc2ccc3ccccc3n2)c2ccccc2[n+]1Cc1ccc2ccccc2n1 | 1.07% (active)
COc1ccc(C(=O)c2cc(OC)c(OC)c(OC)c2)cc1OC(=O)CCl | 29.7%
COc1ccc(-n2cc(-c3ccc(Cl)c(Cl)c3)[nH]c2=O)cc1OC | 97.6%
C=C(C)[C@@H]1CC[C@]2(C(N)=O)CC[C@]3(C)[C@H](CC[C@@H]4[C@@]5(C)CCCNC(C)(C)[C@@H]5CC[C@]43C)[C@@H]12 | 13.5%
C#Cc1cccc(Nc2ncnc3ccc(NC(=O)c4ccccc4)cc23)c1 | 64.6%
O=CN1N=C(c2ccc(Cl)cc2)CC1c1cccc(Nc2ccnc3cc(C(F)(F)F)ccc23)c1 (stereo not given) | 26.4%
COc1cc(C2=NN(C(C)=O)C(c3cccc(Nc4ccnc5cc(C(F)(F)F)ccc45)c3)C2)cc(OC)c1OC (stereo not given) | 20.8%
CC(/C=C/c1ccccc1)=N/NC(=O)c1ccncc1 | 99.9%
CC[C@]12C=CCN3CC[C@@]4(c5cc(NC(=O)CCC(=O)O[C@H]6CC[C@H]7[C@@H]8CC[C@H]9CC(=O)CC[C@]9(C)[C@H]8CC[C@]67C)c(OC)cc5N(C)[C@H]4[C@@](O)(C(=O)OC)[C@@H]1OC(C)=O)[C@@H]32 | 45.2%
C=C1C(=O)O[C@H]2[C@H]1CC/C(COC(=O)n1ccnc1)=C\CC[C@@]1(C)O[C@@H]21 | 85.3%
CC(C)C1=C[C@@]23CC[C@H]4[C@](C)(COCCC#N)CCC[C@]4(C)[C@H]2C[C@@H]1[C@@H]1[C@H]3[C@@H](OCCC#N)CC[C@@H]1OCCC#N | 18.7%

SMILES | growth
COc1ccc(-n2cc(COc3ccc4c5ccnc(C)c5n(CC(C)C)c4c3)nn2)cc1 | 27.5%
N#Cc1c(-c2ccc(F)cc2)nc(N/N=C/c2cccc(O)c2)nc1N1CCOCC1 | 41.3%
C=C(C)[C@@H]1CC[C@]2(C(=O)N=C=S)CC[C@]3(C)[C@H](CC[C@@H]4[C@@]5(C)CCC(=O)C(C)(C)[C@@H]5CC[C@]43C)[C@@H]12 | 16.1%
C#Cc1ccccc1NC(=O)c1sc2nc3c(cc2c1N)CCCCC3 | 97.4%
CC(=O)Nc1c(C(=O)Nc2ccccc2)sc2nc3c(cc12)C(OC(C)=O)CCC3 (stereo not given) | 107%
C/C(=N/Nc1nc2ccccc2n1C)c1ccccn1 | -17.5% (active)
O=C1NN(c2ccccc2)C(c2ccc3c(c2)OCO3)N2CCC[C@@H]12 (stereo not given in full) | 105%
CCOC(=O)c1sc(/N=C2\NC(=O)/C(=C/c3ccc(N4CCN(C)CC4)cc3)S2)nc1C | 87.5%
COC(=O)c1cc2c3c(cc(O)c2[nH]1)N(C(=O)C1Cc2cc(OC)c(OC)c(OC)c2N1)CC3CCl (stereo not given) | -13.2% (active)
CC1CCN(CCCCCOc2ccc3oc4cc(Cl)ccc4c(=O)c3c2)CC1 | 50.4%
CC(C)(C)c1ccc(O)c(Cc2cc(C(C)(C)C)ccc2O)c1 | 47.7%
COc1ccc(/C=C/C(=O)/C=C(/C=C/c2ccc(OC)c(OC)c2)OB(F)F)cc1OC | -20.9% (active)
C=CCn1c(CN2CCN(c3cc4c(cc3F)c(=O)c(C(=O)O)cn4C3CC3)CC2)n[nH]c1=S | 109%
C=C1C(=O)O[C@H]2[C@H]1CC/C(COC(=O)Nc1nc3ccccc3[nH]1)=C\CC[C@@]1(C)O[C@@H]21 | 31.6%
COc1cc2nc3c(=O)n(CCN(C)C)cnn3c(=O)c2cc1OC | 121%
CCc1c(C(=O)N[C@@H](C(=O)OCc2ccccc2)C(C)O)[nH]c2ccc(Cl)cc12 (stereo not given in full) | 82.7%
O=C1Nc2ccc(Cl)cc2/C1=N/c1nc(-c2ccc(Cl)cc2)cs1 | -2.3% (active)
COc1cc(C2=NN(c3ccccc3)C(c3cccc(Nc4ccnc5cc(C(F)(F)F)ccc45)c3)C2)cc(OC)c1OC (stereo not given) | 65.1%
CCCCn1c(=O)c(/C=C/C(=O)/C=C/c2ccc(OC)cc2)cc2cc(Cl)ccc21 | -18.7% (active)
COC(=O)/C=C1\SC(=Nc2cccc(OC)c2)N(CCc2c[nH]c3ccccc23)C1=O | 19.6%
